Measured values published in the supplement of paper PMC12494721.
Structures can show the parent of a compound that is named as a salt.

Experiments:
Conditions in all cases: 20 µM; incubation time: 27 h, anaerobic, 37 °C;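 for the amine columns active = adjusted P below 0.05 in both replicates with a change the same way and a mean fold change under 0.8 or over 1.25; inactive = the rest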
[1] = tested on: Clostridium sporogenes DSM 1664; experiment: growth (OD595) fold change vs plate DMSO controls (fold change (ratio)); higher = more growth
Outline: (§1)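 Shaken 96-well cultures in mGAM, grown anaerobically for 27 h at 37 °C, were read at 595 nm. OD came from blank-subtracted readings, corrected for background with 20 µM compound solutions in water and scaled by a calibration factor of 5. Growth is the fold change versus the plate's median DMSO control. Values average 2 biological replicates, and any fold change above 1.5 is NA.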

[2] = tested on: Escherichia coli IAI1; experiment: as above
Outline: as §1

[3] = tested on: Klebsiella aerogenes DSM 30053; experiment: as above
Outline: as §1

[4] = tested on: Ruminococcus gnavus DSM 108212; experiment: as above
Outline: as §1

[5] = tested on: Klebsiella aerogenes DSM 30053; experiment: fold change of Histamine concentration vs plate DMSO controls (fold change (ratio)); higher = more amine produced, active = hit call of the paper (significant change in both replicates, either direction)
Outline: (§2)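 Anaerobic mGAM cultures of four gut bacterial strains were grown at 37 °C for 27 h in 80 µL wells, starting at OD 0.1 before 1:1 dilution. Compounds were at 20 µM final (sweeteners 50 µM). Whole cultures were extracted with cold acetonitrile/methanol containing 0.1% formic acid and centrifuged. Amines were quantified by LC–triple-quadrupole MS (dynamic MRM) against external calibration curves and drift-corrected within batch. Each value is the fold change versus plate DMSO controls, averaged over 2 biological replicates.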

[6] = tested on: Clostridium sporogenes DSM 1664; experiment: fold change of Tryptamine concentration vs plate DMSO controls (fold change (ratio)); higher = more amine produced, active = hit call of the paper (significant change in both replicates, either direction)
Outline: as §2

[7] = tested on: Ruminococcus gnavus DSM 108212; experiment: as above
Outline: as §2

[8] = tested on: Escherichia coli IAI1; experiment: fold change of Putrescine concentration vs plate DMSO controls (fold change (ratio)); higher = more amine produced, active = hit call of the paper (significant change in both replicates, either direction)
Outline: as §2

[9] = tested on: Klebsiella aerogenes DSM 30053; experiment: as above
Outline: as §2

[10] = tested on: Escherichia coli IAI1; experiment: fold change of Cadaverine concentration vs plate DMSO controls (fold change (ratio)); higher = more amine produced, active = hit call of the paper (significant change in both replicates, either direction)
Outline: as §2

[11] = tested on: Klebsiella aerogenes DSM 30053; experiment: as above
Outline: as §2

[12] = tested on: Ruminococcus gnavus DSM 108212; experiment: fold change of 2-Phenylethylamine concentration vs plate DMSO controls (fold change (ratio)); higher = more amine produced, active = hit call of the paper (significant change in both replicates, either direction)
Outline: as §2

SMILES	growth [1]	growth [2]	growth [3]	growth [4]	fold change of Histamine concentration [5]	fold change of Tryptamine concentration [6]	fold change of Tryptamine concentration [7]	fold change of Putrescine concentration [8]	fold change of Putrescine concentration [9]	fold change of Cadaverine concentration [10]	fold change of Cadaverine concentration [11]	fold change of 2-Phenylethylamine concentration [12]
CCC1(C)CC(=O)NC(=O)C1 [Bemegride]	1.08	1.06	1.04	0.973	0.98 (inactive)	1.04 (inactive)	1.03 (inactive)	0.985 (inactive)	0.981 (inactive)	0.986 (inactive)	0.991 (inactive)	1.03 (inactive)
C[C@@H]1C[C@@H]([C@H](O)CC2CC(=O)NC(=O)C2)C(=O)[C@@H](C)C1 [Cycloheximide]	1.17	0.978	0.995	1.25	1.08 (inactive)	0.956 (inactive)	1.01 (inactive)	1.06 (inactive)	1.03 (inactive)	1.01 (inactive)	0.998 (inactive)	0.95 (inactive)
CNC(=O)Oc1cccc(/N=C/N(C)C)c1	0.913	0.992	0.988	1.04	1.02 (inactive)	1.04 (inactive)	0.993 (inactive)	0.96 (inactive)	1 (inactive)	1.02 (inactive)	1 (inactive)	0.934 (inactive)
C[C@]12C=CC(=O)C=C1CC[C@@H]1[C@@H]2CC[C@@]2(C)[C@H]1CC[C@]2(C)O [Methandrostenolone]	1.01	0.989	1	0.931	0.999 (inactive)	0.98 (inactive)	1.03 (inactive)	1.01 (inactive)	0.995 (inactive)	1.01 (inactive)	0.991 (inactive)	1.02 (inactive)
CCNCC(O)c1cccc(O)c1 (stereo not given) [Etilefrine hydrochloride]	0.977	0.971	0.996	0.981	1.05 (inactive)	1.03 (inactive)	0.959 (inactive)	0.997 (inactive)	1.01 (inactive)	0.991 (inactive)	0.987 (inactive)	0.949 (inactive)
CCCN1C[C@H](CSC)C[C@@H]2c3cccc4[nH]cc(c34)C[C@H]21 [Pergolide mesylate]	0.995	0.953	0.998	0.982	0.953 (inactive)	0.969 (inactive)	1.02 (inactive)	0.968 (inactive)	0.993 (inactive)	1.06 (inactive)	1.01 (inactive)	1.04 (inactive)
O=NN(CCO)CCO [DMNA (N-nitrosodiethanolamine)]	0.95	1.15	1	1.09	0.975 (inactive)	0.994 (inactive)	1.05 (inactive)	1.03 (inactive)	0.957 (inactive)	0.978 (inactive)	1.03 (inactive)	1.08 (inactive)
CCN(CC)N=O [NDEA (N-nitrosodiethylamine)]	1.13	1.04	1.09	1.04	0.928 (inactive)	1 (inactive)	1.01 (inactive)	1.01 (inactive)	0.999 (inactive)	1.03 (inactive)	1.01 (inactive)	1.01 (inactive)
C[C@]12COC(=O)C[C@@H]1CC[C@@H]1[C@@H]2CC[C@@]2(C)[C@H]1CC[C@]2(C)O [Oxandrolone]	0.947	0.993	1.03	0.877	0.945 (inactive)	0.945 (inactive)	1.01 (inactive)	0.974 (inactive)	0.991 (inactive)	1.02 (inactive)	0.999 (inactive)	1.06 (inactive)
CC(C)N1C(=O)c2ccccc2NS1(=O)=O	1.02	1.03	0.992	1.17	0.978 (inactive)	0.976 (inactive)	0.99 (inactive)	0.969 (inactive)	0.979 (inactive)	0.979 (inactive)	0.987 (inactive)	1.03 (inactive)
CO/C=C(/C(=O)OC)c1ccccc1COc1cccc(C(F)(F)F)n1	1.04	1.03	1.05	0.952	0.977 (inactive)	1.02 (inactive)	0.996 (inactive)	1.06 (inactive)	1 (inactive)	1 (inactive)	1 (inactive)	0.98 (inactive)
Clc1ccc(C(OCCN2CCCCC2)c2ccccc2)cc1 (stereo not given) [Cloperastine hydrochloride]	1.14	1.07	1.06	0.788	0.884 (inactive)	1.01 (inactive)	0.88 (inactive)	1.06 (inactive)	0.988 (inactive)	0.958 (inactive)	1.03 (inactive)	1 (inactive)
O=C(O)C(F)(F)C(F)(F)C(F)(F)C(F)(F)C(F)(F)C(F)(F)C(F)(F)F [PFOA (Perfluorooctanoic acid)]	0.946	1.02	0.999	0.985	1.02 (inactive)	0.979 (inactive)	0.94 (inactive)	1.03 (inactive)	1 (inactive)	1.02 (inactive)	0.992 (inactive)	0.878 (inactive)
CCN(CC)C(C)C(=O)c1ccccc1 (stereo not given) [Amfepramone hydrochloride]	1.04	1.05	1.02	1.06	0.955 (inactive)	1.03 (inactive)	1.06 (inactive)	1.06 (inactive)	0.982 (inactive)	0.938 (inactive)	1.01 (inactive)	1.06 (inactive)
CC(C)[N+](C)(CCC(C(N)=O)(c1ccccc1)c1ccccc1)C(C)C [Isopropamide iodide]	1.04	1.09	0.982	1.39	1.01 (inactive)	0.99 (inactive)	0.909 (inactive)	1.24 (inactive)	1.01 (inactive)	0.936 (inactive)	0.997 (inactive)	0.834 (inactive)
Oc1ccc(Cl)cc1Cc1cc(Cl)ccc1O	0.8	0.854	0.898	0.861	1.12 (inactive)	0.557 (inactive)	0.513 (active)	1.15 (inactive)	0.996 (inactive)	1.66 (active)	0.986 (inactive)	0.605 (inactive)
O=C(CCCN1CCC2(CC1)C(=O)NCN2c1ccccc1)c1ccc(F)cc1 [Spiperone]	0.864	0.96	0.968	0.921	1.01 (inactive)	0.991 (inactive)	1.01 (inactive)	1.02 (inactive)	1.01 (inactive)	1.01 (inactive)	0.998 (inactive)	1.04 (inactive)
CCNC(=O)NC(=O)/C(C#N)=N/OC	1.09	1.08	1	1.05	0.937 (inactive)	0.956 (inactive)	1 (inactive)	1.05 (inactive)	1.02 (inactive)	1.06 (inactive)	1.02 (inactive)	1.02 (inactive)
COc1ccc(Cc2nccc3cc(OC)c(OC)cc23)cc1OC [Papaverine hydrochloride]	1.17	1.02	1.08	0.848	0.961 (inactive)	1 (inactive)	0.99 (inactive)	0.964 (inactive)	0.992 (inactive)	1.22 (inactive)	1.02 (inactive)	1.06 (inactive)
C#CCN1C(=O)COc2cc(F)c(N3C(=O)C4=C(CCCC4)C3=O)cc21	0.947	0.989	1	0.933	1.02 (inactive)	1.14 (inactive)	0.98 (inactive)	1.01 (inactive)	1.01 (inactive)	1.04 (inactive)	0.988 (inactive)	0.969 (inactive)
CN1C(=O)COc2c(C(=O)NC3CN4CCC3CC4)cc(Cl)cc21 (stereo not given) [Azasetron hydrochloride]	0.734	0.55	0.585	0.0388	1.03 (inactive)	0.992 (inactive)	1.02 (inactive)	0.507 (inactive)	0.996 (inactive)	0.512 (inactive)	0.982 (inactive)	0.986 (inactive)
CN(C)C(=O)Oc1cc(OC(=O)N(C)C)cc(C(O)CNC(C)(C)C)c1 (stereo not given) [Bambuterol hydrochloride]	1.09	1.03	1	1.18	1.03 (inactive)	1.03 (inactive)	1.02 (inactive)	0.988 (inactive)	1.03 (inactive)	1 (inactive)	0.995 (inactive)	1.02 (inactive)
CC(C)(C)NCC(O)c1ccccc1Cl (stereo not given) [Tulobuterol hydrochloride]	1.21	1.07	1	0.927	1.04 (inactive)	1.08 (inactive)	0.664 (inactive)	1.07 (inactive)	1.01 (inactive)	0.968 (inactive)	0.99 (inactive)	0.653 (inactive)
COc1cc([C@@H]2c3cc4c(cc3[C@H](O)[C@H]3COC(=O)[C@H]23)OCO4)cc(OC)c1OC [Podophyllotoxin]	1.13	1.18	1.14	0.888	0.958 (inactive)	1.01 (inactive)	1.03 (inactive)	1.06 (inactive)	1.02 (inactive)	0.931 (inactive)	1.02 (inactive)	1.02 (inactive)
C[C@]12C/C(=C/O)C(=O)C[C@@H]1CC[C@@H]1[C@@H]2CC[C@@]2(C)[C@H]1CC[C@]2(C)O [Oxymetholone]	1.21	1.01	1	1.16	0.984 (inactive)	0.861 (inactive)	0.223 (active)	1.02 (inactive)	1.02 (inactive)	1 (inactive)	1.01 (inactive)	0.271 (active)
